# LASV entry inh – blocks Lassa virus binding to or entry into cells | Lassa virus pseudotype entry inhibition, cell reporter | Potency, µM (top dose mostly 37.9 µM), usual class: inhibitors | actives 1.2% (n = 300,000); calls by dose curve; tested in HEK293 cells; also: nearly all actives have a fitted effect of over 50% in size
# HCMV inh – human cytomegalovirus inhibition. HFF cells, HCMV-luciferase reporter, 72 h; stronger effect = lower value. activity change, negative = inhibition, % at 57.5 µM. actives 4.5% (n = 410,000). AID 1259415; in the data active = activity change below about -60%; inconclusive = no clear call, values can overlap the other calls; inactive = above about -39%
#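 Screen run at 2 compound doses on HFFs infected with reporter HCMV, MOI 1 PFU/cell. Luciferase activity from cell lysates at 72 h post infection gave inhibition relative to buffer-only and Salinomycin wells.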
# MARV entry inh – inhibitors of Marburg virus binding or cell entry | Marburg virus pseudotyped entry inhibition, cell reporter | Potency, µM (top dose mostly 37.8 µM), actives largely listed as inhibitors | actives 1.8% (n = 300,000); calls by dose curve; tested in HEK293 cells
# FMDV inh – antivirals against foot and mouth disease virus; AID 1159524; actives 1.2% (n = 410,000); Potency, µM (doses to about 57.9 µM), hits mostly inhibitors; FMDV antiviral cell-based qHTS; calls by dose curve; tested in HEK293T cells; also: read-out not given here; nearly all actives have a fitted effect of over 45% in size
# HCV inh – blocks hepatitis C virus | Potency, µM (series often up to 41.8 µM), hits mostly inhibitors | Huh7.5.1 HCVcc-Cre infection, luciferase reporter, 44 h | actives 3.4% (n = 340,000); active = well fitted inhibition curve with a large enough effect; inconclusive = small, poorly fitted or top-dose-only effect, or another doubt; inactive = no such curve, though single readings can be large or run the other way
#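 A cell-based infection assay in which seeded cells (1,000 per well) receive test compound after 4 h, are inoculated with HCVcc-Cre at approximately 0.5 moi, and are incubated 44 h before luminescence detection.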
# A number is an active result; - = inactive; ? = inconclusive; . = no result shown. In the library only some 7.9% were active in any assay of this set; here they are far more common.
SMILES,LASV entry inh,HCMV inh,MARV entry inh,FMDV inh,HCV inh
COc1ccc(N2CCN(C(=O)COC(=O)CCOc3ccc(C)cc3)CC2)cc1,-,-,-,-,-
COc1ccc(CNc2nc(-c3ccc(OC)c(OC)c3)cc(C(F)(F)F)n2)cc1,-,-,-,-,.
Oc1ccc(/C(Cc2ccc3ccccc3n2)=N\Nc2ccccc2)c(O)c1,?,-,?,-,?
CC(=O)Nc1ccc2nc(NC(=O)c3cccs3)sc2c1,?,-,?,-,-
COc1ccc2nc(NC(=O)c3cccs3)sc2c1,?,-,6.31µM,-,-
O=S(=O)(c1ccccc1)N1CCC(O)(CSc2ccc(F)cc2)CC1,?,-86,?,?,11µM
CCN(CC)CCOCCOc1cc(C)c(Cl)c(C)c1,-,-72.3,?,.,11.2µM
COc1ccc(/C=N/n2c(-c3cc(C)[nH]n3)n[nH]c2=S)cc1,?,?,-,-,-
N#CC(c1ccc(Cl)nn1)c1ccc(Cl)cc1Cl (configuration not stated),?,-,?,-,11µM
O=S1(=O)C=CCN1CCc1ccccc1,-,.,.,.,.
C=CCNc1nc(-c2ccc([N+](=O)[O-])cc2)cs1,-,-69.3,?,-,?
CCC(C)NCCOCCOc1ccc(Cl)cc1Br (configuration not stated),?,-,?,-,35µM
NC(=O)C[C@H](N)c1cn([C@@H](CC(N)=O)C(=O)N2CCNCC2)nn1,.,-60.1,.,-,-
O/N=C/c1cccc[n+]1CCCCCC[n+]1ccccc1/C=N/O,?,-,-,-,-
Cc1noc(C)c1-c1ccc2ncnc(NCc3ccccc3)c2c1,.,.,.,-,.
O=C(NCC[C@@H]1C[C@@H]2C=C[C@H]1C2)c1cc(COc2ccc(F)cc2F)on1,.,-,.,-,-
COc1cc2[nH]c(C(=O)N3CC(C)OC(C)C3)cc2c(OC)c1OC (configuration not stated),-,-,-,-,-
Fc1ccc(-c2nc3cnccn3c2NC2CCCC2)cc1,.,-,.,-,14µM
CC(C)C(=O)NC(=S)Nc1ccc(S(=O)(=O)N(C)Cc2ccccc2)cc1,?,-,?,-,?
O=C(NCc1ccc(F)cc1)c1ccc2c(c1)N(Cc1c(F)cccc1Cl)C(=O)CS2,-,-,?,?,.
COc1ccc(Cl)cc1C(=O)CSc1nnnn1C1CCCC1,-,-,-,-,?
Cc1ccc(N2CCN(S(=O)(=O)c3ccc4oc(=O)c5ncn(C)c5c4c3)CC2)c(C)c1,-,-,.,-,.
CC(C)c1ccc(NC(=O)C2Cc3c(-c4cccc(C(N)=O)c4)ccnc3O2)cc1 (configuration not stated),.,-,.,-,.
COc1ccc(-n2cc(-c3ccccc3)[nH]c2=S)c(OC)c1,.,-65.1,.,?,?
O=C(O)C(c1ccccc1)N1C(=O)/C(=C/c2cccs2)SC1=S (configuration not stated),-,?,-,-,-
SMILES,LASV entry inh,HCMV inh,MARV entry inh,FMDV inh,HCV inh
COc1ccc(/C=C/c2noc(-c3ccccc3O)n2)cc1,11.2µM,-,?,-,-
COc1cc(/C=C/c2cccc[n+]2C)ccc1OCC(=O)Nc1cccc(Cl)c1,?,-70,-,-,-
O=C(CCC1N=C2c3ccccc3N=C(SCC(=O)Nc3ccccc3F)N2C1=O)NCc1ccco1 (configuration not stated),-,-,-,-,.
CC(=O)N1CC(=O)N2[C@@H](CO)[C@@H](c3ccc(Br)cc3)[C@@H]2C1,.,-,.,.,.
COc1ccc(CN2C(=O)/C(=C/c3ccncc3)SC2=S)cc1,?,-71.8,?,-,?
Cc1nn(-c2ccccc2)c2nc(C3CC3)cc(C(=O)Nc3cccc(F)c3)c12,?,-66.6,.,?,.
CCN(CC)S(=O)(=O)c1csc(C(=O)NCc2ccccc2)c1,?,-71,-,?,?
O=C(NC(c1cccnc1)C(F)(F)F)c1cc(COc2ccc3c(c2)CCCC3)on1 (configuration not stated),.,-82.4,.,-,4.47µM
Cc1c(C(=O)N2CCCCC2)sc2ncnc(NCCc3ccccn3)c12,.,.,.,-,.
COc1ccc(NC(=O)c2ccc([N+](=O)[O-])o2)cc1,-,-101,11µM,-,?
CCCn1nc(C(=O)NCC2COc3ccccc3O2)c2ccccc2c1=O (configuration not stated),.,-,.,-,?
Cc1cccc(C)c1N1C(=O)c2ccccc2NC(=O)C1C(=O)NCCc1ccccc1 (configuration not stated),.,-,.,-,.
CCOc1cc(Br)c(CN2C(=O)NC3(CCCCCC3)C2=O)cc1OCC,.,-,11µM,?,-
NC(=O)N/N=C/c1cn(CC(=O)Nc2ccc(F)cc2)c2ccccc12,-,-,-,-,-
CCN(CC)CCN(Cc1cc2cc3c(cc2[nH]c1=O)OCCO3)C(=S)NCC(C)C,?,-,11µM,-,?
CCCC(=O)C1=C(c2ccc(C)cc2)N(C(=O)CCC)n2cnnc2S1,-,-95,.,-,.
Cc1ccc(/C=C/C(=O)OC(C)C(=O)Nc2ncc(Cl)cc2Cl)o1 (configuration not stated),-,-98.1,-,-,-
Cc1ccc(C(=O)Nc2cccc(C(=O)N3CCOCC3)c2)cc1,-,-,-,-,-
CCN(CC)CCc1c(C)[nH]c(C(=O)OCc2ccccc2)c1C,-,-,25.9µM,-,?
COCCn1c(=O)c(C)nc2cnc(N3CCNCC3)nc21,.,.,.,-,.
Cc1ccc2[nH]c(=O)c(CN(Cc3ccco3)C(=O)c3cccs3)cc2c1,.,.,.,.,-
NNc1ccc(Cc2ccc(Cl)cc2Cl)nn1,-,-70,?,-,?
COc1ccccc1NC(=O)C1CCCN(S(=O)(=O)c2cnc[nH]2)C1 (configuration not stated),.,-,.,-,-
CC(=O)c1ccc(NC(=O)c2ccc([N+](=O)[O-])o2)cc1,.,-105,.,-,?
CCOCCCn1c(=N)c(C(=O)NCc2ccc3c(c2)OCO3)cc2c(=O)n3cccc(C)c3nc21,?,?,5.17µM,-,-
SMILES,LASV entry inh,HCMV inh,MARV entry inh,FMDV inh,HCV inh
CCOc1ccccc1N1CCN(C(=O)c2ccccc2)CC1,-,-,-,-,-
CCC(C)C(NC(N)=O)C(=O)Nc1ccc(S(=O)(=O)Nc2ccc(OC)cc2)cc1 (configuration not stated),-,-102,?,-,-
COc1ccc(S(=O)(=O)NCc2ccncc2)cc1NC(=O)c1ccccc1,-,-79,?,-,-
NC(=O)C1(NC(=O)[C@@H]2CC3(CC(c4cccc(NC(=O)[C@@H]5CCC(=O)N5)c4)=NO3)CN2C(=O)c2ccccc2)CC1 (some centres not stated),.,-,.,-,-
O=C(CSc1nc2ncc(Br)cc2[nH]1)c1cccc([N+](=O)[O-])c1,-,-,-,-,-
CCOC(=O)N1CCN(C(=O)COC(=O)c2ccc(S(=O)(=O)N(CC)CC)cc2)CC1,-,-,?,-,-

# High-throughput results: PubChem, National Center for Advancing Translational Sciences (NCATS)
